In PubChem BioAssay (NCATS):
Values joined by “and” are separate entries in the source; they are usually repeats but may differ in a detail not shown here. Equal values may be shown once. Results filed as inconclusive are left out. Some structures have more than one record in an assay (separate samples or runs), and their calls can disagree. Active and inactive are the calls of the source. Calls follow the shape of the dose curve; as a rule, active = well fitted inhibition curve with a large enough effect; inconclusive = small, poorly fitted or top-dose-only effect; inactive = flat fitted curve, though single readings scatter.

assay: qHTS for Inhibitors of Plasmodium falciparum (DD2) proliferation (AID 504314); conditions: P. falciparum Dd2 in erythrocytes, SYBR Green growth, 72 h; series mostly up to 6.11 µM; activity, negative = inhibition: at the top concentration
Source text: Plasmodium falciparum is a virulent malarial parasite that kills 1-2 million people worldwide each year. Malaria not only inflicts tremendous suffering and morbidity on the human population, but has dramatically influenced the course of civilization with profound sociological and economic implications (Shah, S. 2010). Transmitted by mosquitoes, the sporozoite form of the parasite enters the blood stream to infect hepatocytes, where they become merozoites that infect red blood cells (erythrocytes). Within erythrocytes, merozoites begin a […] cycle of growth and division, after which the parasite is released to infect new red blood cells. Gametocytes, which form within erythrocytes as well, circulate in the bloodstream and are ingested by the mosquito, thereby completing the life cycle (see CDC website). To profile malarial lines for differential chemical responses and to identify inhibitors of malarial growth, an assay that measures P. falciparum growth and replication within erythrocytes was employed. This assay uses a DNA binding fluorescent dye (SYBR Green) to detect parasite DNA following cell lysis. Because mature erythrocytes lack DNA, only Plasmodium-derived DNA is detected. The P. falciparum line cp250, derived from a malarial isolate from Cambodia, (Mu, J., et al. 2010) was added to the panel of lines, Dd2, HB3, 7G8 and GB4 in this study.
Laboratory of Assay Development and Screening Technology [ADST] and NIH Chemical Genomics Center [NCGC]
Boston University, Chemistry Department, Center for Chemical Methodology and Library Development [CMLD-BU]
NIH National Institute of Allergy and Infectious Diseases [NIAID]
ADST Assay Protocol Summary:
The 1536-well SYBR Green viability assay was based on the method of Bennett et al (2004) and described previously in 1536-well format (Yuan J., et al. 2009). For screening 3 ul culture medium was dispensed into 1536 well black clear bottom plates (Aurora Biotechnologies) using a Multidrop Combi (Thermo Fisher Scientific Inc.), 23 nL compounds in DMSO were added by a pin transfer (Cleveland, P.H. and Koutz, P.J, 2005) using a pin tool-based delivery system (Kalypsys), and 5 ul of erythrocytes infected with P. falciparum one of five lines (cp250, Dd2, HB3, 7G8 or GB4, 0.3% parasitemia, 2.5% hematocrit final concentration) were added. The plates were incubated at 37C in a humidified incubator in 5% CO2 for 72 h, and 2 ul lysis buffer (20 mM Tris HCl, 10 mM EDTA, 0.16% saponin, 1.6% triton X, 10X SYBR Green I (supplied as 10,000X final concentration by Invitrogen) was added to each well. The plates were mixed for 25 sec with gentle shaking and incubated overnight at room temperature in the dark. The following morning, fluorescence intensity at 485(14) nm excitation and 535(25) nm emission wavelengths was measured on an EnVision (Perkin Elmer) plate reader. Plate reads were normalized relative to the control inhibitor (0.29 uM artemisinin) and vehicle (DMSO) wells present on each plate and then corrected by an algorithm using vehicle-only control plates at the beginning and end of the compound plate stack.
Shah, S. (2010). The Fever: how malaria has ruled humankind for 500,000 years. New York, Sarah Crichton Books.
CDC web site, http://www.cdc.gov/malaria/about/biology/index.html
Mu, J., Myers, R.A., Jiang, H., Liu, S., Ricklefs, S., Waisberg, M., Chotivanich, K., Wilairatana, P., Krudsood, S., White, N.J., et Plasmodium falciparum genome-wide scans for positive selection, recombination hot spots and resistance to antimalarial drugs Nature Genetics 2010, 42, pp 268-271
Bennett TN, Paguio, M., Gligorijevic, B., Seudieu, C., Kosar, A. D., Davidson, E., and Roepe, P. D. Novel, rapid, and inexpensive cell-based quantification of antimalarial drug efficacy Antimicrobial Agents Chemother. 2004, 48(5): pp 1807-10
Yuan J, Johnson RL, Huang RL, Wichterman J, Jiang HY, Hayton K, Fidock DA, Wellems TE, Inglese J, Austin CP, Su XZ. […]
Potency is read from the fitted curve at half-maximal effect.

SMILES | activity, negative = inhibition | Potency
CC(C)CON=C1C[C@@H](O)[C@@H](O)[C@@H]2[C@H]3C(=O)N(c4ccc(F)cc4F)C(=O)[C@@H]3CC[C@H]12 | -2.85% (inactive) | 
C[C@@H]1CC2=CCCC2[C@]2(O1)C(=O)Nc1cccc(Br)c12 (stereo not given in full) | -8.39% (inactive) | 
CCCC[C@]12Cc3cc(C#N)ccc3[C@H](O1)c1c(cc(C)n(-c3ccccc3)c1=O)O2 | -9.3% (inactive) | 
C#CCCCON=C1C[C@@H](O)[C@H](O)[C@H]2[C@@H]3C(=O)N(c4ccc(F)cc4F)C(=O)[C@@H]3CC[C@@H]12 | -8.06% (inactive) | 
c1ccc(CCc2nc(-c3ccccc3)oc2Nc2ccc3ccccc3c2)cc1 | -5.72% (inactive) | 
C=CC1=C2C=C(C3CC3)N(CCN3CCOCC3)C=C2C(=O)C(C)(OC(=O)c2ccco2)C1=O (stereo not given) |  | inactive
CCOC(=O)C1=CN(CCc2cn(Cc3ccccc3)nn2)C(=O)NC1c1ccccc1 (stereo not given) | -4.88% (inactive) | 
COc1ccc(N2C=C3C(=O)C(C)(OC(=O)C4CCCC4)C(=O)C=C3C=C2c2ccsc2)cc1 (stereo not given) | -0.73% [at 1.12 µM] (inactive) | 
CC1(OC(=O)C2CCCC2)C(=O)C=C2C=C(c3ccsc3)N(CCc3ccccn3)C=C2C1=O (stereo not given) |  | inactive
COC(=O)CC=C[C@@H](C)[C@H](OC)c1ccccc1Br |  | inactive and 1.5 µM (active)
COC(=O)NCC=Cc1nc(CCCO)co1 | -0.534% (inactive) | 
CC1=CC[C@@H](C)O[C@@]2(C1)C(=O)Nc1ccccc12 |  | inactive
C=C(C)CCN1C(=O)NC(c2ccccc2)C(C(C)=O)=C1C (stereo not given) | -4.11% (inactive) | 
COCCN1C(=O)NC(c2ccc(Br)cc2)C(C(=O)OC)=C1C (stereo not given) | -0.476% (inactive) | 
Cc1ccc(C(O)C2=CCCC2=O)cc1 (stereo not given) | -4.68% (inactive) | 
COC(=O)CCC(=O)OC1(C)C(=O)C=C2C=C(C3CC3)N(Cc3ccc4c(c3)OCO4)C=C2C1=O (stereo not given) | -0.0348% [at 1.12 µM] (inactive) | 
C=C(C)CCN1C(=O)NC(c2cccc(C(F)(F)F)c2)C(C(=O)OC)=C1C (stereo not given) | 4.62% (inactive) | 
C=CCOC(=O)N[C@H](c1ccccc1)C(C(C)=O)C(C)=O | -9.78% (inactive) | 
COC1=C[C@H](C(=O)NCCOC(C)=O)[C@H](C)[C@@H](c2ccccc2)CC1=O | -6.91% (inactive) | 
O=C1OC2(CCCCC2)CC2=C1[C@H]1O[C@](CCCCN3C(=O)c4ccccc4C3=O)(Cc3ccccc31)O2 |  | 1.5 µM (active)

SMILES | activity, negative = inhibition | Potency
C[C@@H]1CC[C@H]2C(=O)N(Cc3cccc([N+](=O)[O-])c3)C[C@H](O)CN2[C@@H]1c1cccc(Br)c1 | -10.9% (inactive) | 
CC(Nc1oc(-c2ccccc2)nc1C(C)(C)C)c1ccccc1 (stereo not given) | -4.61% (inactive) | 
COC(=O)N[C@H](C(C(=O)OC)=C(C)NCc1ccccc1)c1ccccc1 | -5.35% (inactive) | 
COC(=O)C1=C(C(=O)OC)[C@@H]2N(Cc3ccccc3)c3ccccc3[C@@]23C[C@@H](C(=O)OC)N(C(=O)c2cc(C)oc2C)C3=N1 |  | inactive
COC(=O)N[C@@H](CCc1ccccc1)[C@]1(C(=O)OC)CCCC1=O | -10.4% (inactive) | 
COC(=O)C1=C(C(=O)OC)[C@@H]2N(C)c3ccccc3[C@@]23CCC(=O)N(CC(C)C)C3=N1 | -7.7% (inactive) | 
COCCN1C(=O)CC[C@@]23C1=NC(C(=O)OC)=C(C(=O)OC)[C@@H]2N(Cc1ccccc1)c1ccccc13 | -12.5% (inactive) | 
CC(C)=CCN1C(=O)C2(CC(C)=C[C@@H](C)O2)c2c(Br)cccc21 (stereo not given in full) | -12.7% (inactive) | 
COC(=O)CC1=CO[C@@H](O)[C@@H]2C(CO)=CC[C@@H]12 | -3.42% (inactive) | 
CC(C)=CCCC(C)=CCN1C(=O)[C@]2(O[C@H](C)CC3=CCCC32)c2c(Br)cccc21 (stereo not given in full) | -7.58% (inactive) | 
C[C@@H]1CC[C@H]2C(=O)N(Cc3cccc([N+](=O)[O-])c3)C[C@@H](O)CN2[C@@H]1c1ccc(Br)cc1 | -8.97% (inactive) | 
COC(=O)N1C(c2ccccc2)=Cc2ccccc2C1C1(C(=O)OC)CCCC1=O (stereo not given) |  | inactive
COC(=O)CC=C1c2ccccc2[C@@H](OC)[C@@H]1C |  | inactive
CC1(OC(=O)C2CCCC2)C(=O)C=C2C=C(c3ccsc3)N(CCN3CCOCC3)C=C2C1=O (stereo not given) | 1.21% [at 1.12 µM] (inactive) | 
COC(=O)C1=C(C)[C@@H](O)[C@@H](C)[C@](C)(c2cc(OC)c(C)c(OC)c2COc2ccccc2)O1 |  | inactive
CC(CCN1CCCCc2nc(C)c(C)cc21)=NO[C@H](C)c1cn([C@@H]2COC[C@@H]2O)nn1 | -6.25% (inactive) | 
C=CCOC(=O)N[C@@H](CCc1ccccc1)C(C(C)=O)C(C)=O | -3.2% (inactive) | 
COc1ccc2c(c1)CO[C@H]([C@H](O)COC(C)=O)[C@H]2C=Cc1ccccc1 | -2.12% (inactive) | 
Cc1cc2c(nc1C)CCCN2CC(O)CN1CCN(C)CC1 (stereo not given) | 0.326% (inactive) | 
C=C=CCCN1C(=O)NC(c2ccccc2)C(C(=O)OC)=C1C (stereo not given) | 1.75% (inactive) | 
